In PubChem BioAssay AID2576 (National Center for Advancing Translational Sciences (NCATS), 2010) one finds Potency data, which are given here for 38 compounds.

Values joined by “and” are separate entries in the source; they are usually repeats but may differ in a detail not shown here. Equal values may be shown once. Inconclusive results are not listed. Where a call stands in place of a potency, no number is given. More than one record can exist for a structure, and the calls need not agree. Active and inactive are the calls of the source. Calls come from the whole dose curve; as a rule, active = well fitted activation curve with a large enough effect; inconclusive = small, poorly fitted or top-dose-only effect, or effect the other way; inactive = flat fitted curve, though single readings scatter.

Chain of Pyruvate kinase PKM (Homo sapiens) (P14618 whole entry, looked up, canonical isoform): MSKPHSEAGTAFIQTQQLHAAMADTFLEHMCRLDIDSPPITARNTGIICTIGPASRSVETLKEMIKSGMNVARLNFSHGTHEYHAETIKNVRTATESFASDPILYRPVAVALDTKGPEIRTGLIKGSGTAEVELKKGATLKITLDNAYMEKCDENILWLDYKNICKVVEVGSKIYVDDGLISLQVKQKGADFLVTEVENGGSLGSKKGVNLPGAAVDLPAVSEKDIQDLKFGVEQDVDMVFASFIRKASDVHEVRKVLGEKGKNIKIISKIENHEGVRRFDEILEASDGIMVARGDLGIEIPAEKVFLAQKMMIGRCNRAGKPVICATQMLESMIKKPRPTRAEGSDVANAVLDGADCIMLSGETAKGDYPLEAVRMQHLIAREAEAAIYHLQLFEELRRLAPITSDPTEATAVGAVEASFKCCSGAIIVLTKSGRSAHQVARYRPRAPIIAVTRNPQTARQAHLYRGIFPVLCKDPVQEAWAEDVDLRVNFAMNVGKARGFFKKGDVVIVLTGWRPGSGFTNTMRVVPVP

This assay has as its target Pyruvate kinase PKM (Homo sapiens) (UniProt P14618). The assay is described as follows: Secondary LDH Assay for Activators of Human Pyruvate Kinase M2 isoform: for Probe SAR. Particulars: purified hPK-M2, LDH-coupled NADH fluorescence kinetic; series mostly up to 58.4 µM. An excerpt:
NIH Chemical Genomics Center [NCGC] Matthew G. Vander Heiden, M.D., Ph.D. [Harvard Medical School, 77 Avenue Louis Pasteur, Boston, MA 02115] NCGC Assay Overview: Human pyruvate kinase muscle 2 (hPK-M2)enzyme was supplied as a highly purified (>95% pure) preparation from Harvard Medical School and a secondary assay was used to evaluate compounds. This assay couples the formation of pyruvate from hPK-M2 using lactate dehydrogenase (LDH) and NADH. The depletion of NADH is followed in a fluorescent-based kinetic assay that follows the formation of pyruvate to lactate, as catalyzed LDH (described by Hannaert et al., 2002)1 Pyruvate kinase substrates, PEP and ADP, were present in the assay at 0.1 mM and 4 mM respectively. In this kinetic assay initial rates were determined by following the fluorescence of NADH depletion.
NCGC Assay Protocol Summary: Three uL of substrate mix (final concentration, 50 mM Tris-Cl pH 8.0, 200 mM KCl, 15 mM MgCl2, 0.1 mM PEP, 4.0 mM ADP, and 0.2 mM NADH) was dispensed into black-solid 1536 well plates. 23 nL of compounds were delivered by a pin tool and 1 uL of enzyme mix (final concentrations, 10 nM hPK-M2 and 1 uM of LDH) was added. Plates were immediately placed in ViewLux (Perkin Elmer) and NADH fluorescence was determined at 30 second exposure intervals for between 3 and 6 minutes. Data were normalized to the uninhibited and EC100 activation using known activators such as fructose-bis-phosphate.
Take `O=S(=O)(c1ccc2c(c1)OCCO2)N1CCN(S(=O)(=O)c2c(F)cccc2F)CC1`: the Potency was 5800 nM (active).
The same measure for `O=S1(=O)N=C(Oc2ccc(Cl)cc2)c2ccccc21`: “inactive”.
Consider `Cc1cc2c(s1)c1cnn(Cc3ccccc3F)c(=O)c1n2C`, for which the Potency result was “inactive and 291 nM (active)”.
For the compound `O=C1CCc2cc(S(=O)(=O)Nc3ccc(-c4ccccc4)cc3)ccc2N1`, the Potency entry is “inactive”.
As for `COc1cccc(Cn2ncc3c4sc(SC)cc4n(C)c3c2=O)c1`, the Potency was 206 nM (active).
With `O=C1c2ccccc2C(=O)N1c1cc(=O)c2ccccc2[nH]1` the entry was “inactive”; with `Cc1ccc(NS(=O)(=O)c2cc3c(cc2-c2cn[nH]c2)NC(=O)CO3)cc1C`, “inactive”.
The same measure for `O=C1CCc2cc(S(=O)(=O)Nc3ccccc3-c3ccccc3)ccc2N1`: “inactive”.
With `O=C1CCc2cc(S(=O)(=O)NCc3ccccc3)ccc2N1` the entry was “inactive”.
In the case of `COc1cc(N2C(=O)c3ccccc3C2=O)c2ncccc2c1`, the Potency result is “inactive”.
For the compound `Cc1ccc(-c2nc3cnccn3c2Nc2ccc(C(C)C)cc2)o1`, the Potency result is “inactive”.
As to `Cc1ccc(NS(=O)(=O)c2cc3c(cc2N2CCCCC2)NC(=O)CC3)cc1C`, the Potency entry is “inactive”.
In the case of `O=C1c2ccccc2C(=O)N1c1cccc2ccncc12`, the Potency entry was “inactive”.
Regarding `COc1ccccc1OC1=NS(=O)(=O)c2ccccc21`, the Potency result was “inactive”.
The same measure for `CNc1cccc(S(=O)(=O)N2CCN(S(=O)(=O)c3ccc4c(c3)OCCO4)CC2)c1`: “inactive”; for `O=C1c2ccccc2C(=O)N1c1nccs1`: “inactive”; for `Cc1ccccc1NS(=O)(=O)c1ccc2c(c1)CCC(=O)N2`: 6510 nM (active).
With `Cc1ccc(NS(=O)(=O)c2cc3c(cc2N(C)C)NC(=O)CC3)cc1C`, the Potency is 1030 nM (active).
Consider `Fc1ccccc1-c1ccc(-c2nc3ccc(Cl)cn3c2Nc2ccc(Cl)cc2)o1`, for which the Potency entry is “inactive”.
In the case of `CN(C)c1cccc(S(=O)(=O)N2CCN(S(=O)(=O)c3ccc4c(c3)OCCO4)CC2)c1`, the Potency entry is “inactive”.
With `Cc1cc2c(s1)c1cnn(Cc3cc(F)c(F)cc3F)c(=O)c1n2C` the figure was 398 nM (active).
The same measure for `CCCCN1C(=O)c2ccccc2C1=O`: “inactive”.
With `Cc1ccccc1Nc1c(-c2ccc(Cl)s2)nc2ccccn12`, the Potency result is “inactive”.
The same measure for `Cc1ccc(NS(=O)(=O)c2cc3c(cc2F)NC(=O)CC3)cc1C`: 2590 nM (active); for `O=S1(=O)N=C(Oc2cccc(Cl)c2)c2ccccc21`: “inactive”.
Regarding `O=C1CCc2cc(S(=O)(=O)Nc3ccccn3)ccc2N1`, the Potency result was “inactive”.
With `O=C1c2ccccc2C(=O)N1Cc1cccnc1` the entry was “inactive”.
The same measure for `COc1cccc(N2C(=O)c3ccccc3C2=O)c1`: “inactive”; for `O=C1NS(=O)(=O)c2ccccc21`: “inactive”; for `Cc1ccc(NS(=O)(=O)c2cc3c(cc2-c2ccccc2)NC(=O)CO3)cc1C`: “inactive”.
`Cc1ccc(NS(=O)(=O)c2ccc(N3CCCC3=O)cc2)cc1C`: the Potency result was “inactive”.
The same measure for `COc1cc(F)c(S(=O)(=O)N2CCCN(S(=O)(=O)c3cccc(N)c3)CC2)c(F)c1`: 1830 nM (active).
In the case of `O=C1c2ccccc2C(=O)N1c1noc2ccccc12`, the Potency result is “inactive”.
Turning to `Cc1ccc(NS(=O)(=O)c2ccc3c(c2)CCC(C)(C)O3)cc1C`, the Potency result is “inactive”.
The same measure for `O=C1c2ccccc2C(=O)N1c1cncc2ccccc12`: “inactive”; for `O=C1c2ccccc2C(=O)N1c1ccc2ccccc2n1`: “inactive”; for `O=C1CCc2cc(S(=O)(=O)Nc3cccc(-c4ccccc4)c3)ccc2N1`: “inactive”.
The same measure for `O=C1c2ccccc2C(=O)N1c1ncccc1O`: “inactive”.
